CFTR F508del cor = CFTR F508del correction in bronchial cells. activity (quench increase), % at 7.58 µM. actives 0.36% (n = 350,000). CFBE cells, YFP halide quenching; stimulated with forskolin plus potentiator P3; % fluorescence drop versus neutral controls;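 active means mean added fluorescence quench of at least 8% versus neutral control, with both replicates also reaching 8%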;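 further: cells transiently co-express mutant CFTR-F508del with the halide-sensitive YFP; corrector assay measuring rescue of mutant channel to the surface after 24 h compound exposure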
Vif inh = blocks HIV Vif function; inhibition, % at 7.49 µM; HEK293T cells, Vif self-association by quenched fluorescence, imaging, 24 h; actives 0.35% (n = 340,000); in the data active means inhibition above about 50%, passing the limit was not always enough
FGF22 binding = FGF22 (human) thermal shift binding | Q9HCT0 | recombinant FGF22 thermal shift, SYPRO orange fluorescence; percent of sucrose octasulfate shift, DMSO zero | activity (Tm shift, normalised), % at 9.99 µM | actives 1.5% (n = 340,000) | AID 651658;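 active means mean Tm shift, scaled 0 neutral to 100 positive control, at about 1.3% or above, every replicate too, limit read from the data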
Target sequence (Q9HCT0 whole entry, looked up): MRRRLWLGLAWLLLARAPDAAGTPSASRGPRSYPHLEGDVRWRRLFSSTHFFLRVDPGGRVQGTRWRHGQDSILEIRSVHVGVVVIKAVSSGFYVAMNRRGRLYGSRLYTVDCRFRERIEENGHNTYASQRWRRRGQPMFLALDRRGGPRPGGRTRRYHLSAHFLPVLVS
The depositor's hits bear a star; . = no result given; + = active, no number. An excerpt weighted towards active compounds, which were near 1.7% of everything screened.

SMILES | CFTR F508del cor | Vif inh | FGF22 binding
COC(=O)C[C@@H]1C=C[C@@H](NC(=O)c2ccccc2)[C@@H](CO)O1 | 3 | . | 0
CCOC(=O)c1sc2nc(C)nc(NCc3ccc(Cl)cc3)c2c1C | -4 | -12 | 0
COc1ccccc1NC(=O)N1[C@H](CO)[C@@H](c2ccccc2)[C@@H]1C#N | 3 | . | 0
Cc1[nH]c2ccc(F)cc2c1CCN(Cc1cccnc1)C(=S)Nc1cccc(F)c1 | -1 | 0 | 44*
C[C@@H]1CN([C@H](C)CO)C(=O)c2cccc(NC(=O)c3ccncc3)c2O[C@H]1CN(C)C(=O)Nc1ccc(C(F)(F)F)cc1 | 3 | . | 0
Cn1c(=O)c2nc3ccccc3nc2n(C)c1=O | 1 | 1 | 43*
COCC(=O)N(C)C[C@H]1Oc2cc(C#CCN(C)C)ccc2S(=O)(=O)N([C@@H](C)CO)C[C@@H]1C | 1 | . | 0
COc1ccc(OC)c(NC(=O)c2cc3ccccc3cc2OC)c1 | 4 | 51* | 0
COc1ccc(-n2nnnc2SCC(=O)NCCc2ccccc2)cc1OC | 4 | 1 | 42
COc1ccc(CNC(=O)c2ccc(S(=O)(=O)N3CCOCC3)cc2)cc1 | 1 | 1 | 78*
COc1cc(C(Nc2ccccn2)c2c(NC(=O)c3ccco3)sc(C)c2C)cc(OC)c1OC (stereo not drawn) | 1 | -11 | 44*
O=C(NNC(=O)C1CC1)c1cc2cc3ccccc3nc2s1 | -1 | -5 | 43*
O=C(CN1CCN(S(=O)(=O)c2ccccc2[N+](=O)[O-])CC1)NC(=O)NCc1ccco1 | 0 | 13 | 43*
C/C=C/c1ccc2c(c1)O[C@H](CN(C)C(=O)c1cccc(F)c1)[C@@H](C)CN([C@@H](C)CO)S2(=O)=O | -2 | . | 0
Cc1noc(C)c1NC(=O)NCC[C@@H]1CC[C@@H](NC(=O)Nc2cccc(Cl)c2)[C@@H](CO)O1 | 3 | . | 0
O=C(c1ccccc1)N1CC[C@@H]2[C@@H](CO)Nc3ccc(C#Cc4cccc(F)c4)cc3[C@@H]21 | -3 | . | 0
COc1ccc(C(=O)OCC(=O)Nc2cc(S(=O)(=O)N3CCOCC3)ccc2N2CCCC2)cc1 | -1 | -8 | 0
COCCCNc1c2c(nc3ccccc13)CCC2 | 0 | 0 | 44*
Cc1ccc2[nH]c(=O)c(C3C(C#N)=C(N)Oc4c3ccc3cccnc43)cc2c1 (stereo not drawn) | . | -10 | .
CCC1(CC)NC(=O)N(CC(=O)Nc2ccc(OCc3ccccc3)cc2)C1=O | 0 | 55* | 0
COc1ccc(NC(=O)N[C@@H]2CC[C@H](CCn3cc(-c4ccc(F)cc4)nn3)O[C@H]2CO)cc1 | 2 | . | 0
CC(C)CCN1C(=O)CC(NNC(=O)c2ccc(S(=O)(=O)N3CCCC3)cc2)C1=O (stereo not drawn) | -1 | -4 | 0
CN(C)/C=C(\C=O)c1ncc(C(F)(F)F)cc1Cl | 0 | -2 | 43*
O=C(c1cnccn1)N1CC(=O)N2[C@H](CO)[C@@H](c3ccc(C#CC4CC4)cc3)[C@@H]2C1 | 1 | . | .
CCN1c2ccccc2NC2C1C(C(C)=O)C(=O)N2c1ccc(Cl)cc1 (stereo not drawn) | 0 | + | 0
SMILES | CFTR F508del cor | Vif inh | FGF22 binding
C[C@@H]1CN([C@H](C)CO)C(=O)c2cc(C#Cc3ccccc3F)cnc2O[C@H]1CN(C)C(=O)C1CCC1 | 1 | . | 0
Cc1ccc(C(NC(=O)N2CCOCC2)C(Cl)Cl)cc1F (stereo not drawn) | . | 5 | .
S=c1[nH]c(-c2ccccc2)cs1 | -1 | 6 | 0
O=C(NNC(=O)c1cc2cc3ccccc3nc2s1)c1ccc(F)cc1 | . | 13 | .
Cc1noc(C)c1S(=O)(=O)Nc1ccc2c(c1)C(=O)N([C@H](C)CO)C[C@H](C)[C@H](CN(C)S(=O)(=O)c1ccccc1)O2 | -1 | . | 0
COc1ccc2nc3ccccc3nc2c1NC(=O)c1ccccc1Cl | -1 | -1 | 43*
Cc1ncc([N+](=O)[O-])n1CC(=O)Nc1ccccc1 | -1 | -1 | 43*
CCOc1ccc(S(=O)(=O)N2CCN(C)CC2)c(C)c1C | . | 7 | .
COCCNC(=O)CSc1nccn1Cc1ccc2c(c1)OCO2 | -3 | -1 | 43*
O=S(=O)(c1ccccc1)c1nc(-c2ccccc2)oc1N1CCOCC1 | -1 | -6 | 43*
C[C@@H]1CCCCO[C@@H](CN(C)S(=O)(=O)c2cn(C)cn2)[C@@H](C)CN([C@H](C)CO)C(=O)c2cc(NC(=O)CCC(F)(F)F)ccc2O1 | 0 | . | 0
C[C@H](CO)N1C[C@H](C)[C@H](CN(C)Cc2ccc3c(c2)OCO3)Oc2ccc(NC(=O)NC3CCCCC3)cc2C1=O | -2 | . | 0
C[C@@H]1CN([C@@H](C)CO)C(=O)c2cc(C3=CCCC3)cnc2O[C@H]1CN(C)S(C)(=O)=O | 0 | . | 0
Cc1cccc(C(=O)N2CCN=C2SCc2ccc([N+](=O)[O-])cc2)c1 | -1 | 4 | 0
Cc1ccc(-c2cnc3c(c2)C(=O)N([C@H](C)CO)C[C@H](C)[C@H](CN(C)C(=O)c2cccc(F)c2)O3)cc1 | 2 | . | 0
COc1ccc(C[C@@H]2CCc3cnnn3COC[C@@H](Cc3ccccc3)NC2=O)cc1 | . | . | 0
Cc1c(NC(=O)c2ccc(Cl)c([N+](=O)[O-])c2)cccc1-n1cnnn1 | 3 | 56* | 0
CN(C)C(=O)c1cc(C(=O)c2ccccc2Br)c[nH]1 | -3 | -1 | 0
CC1=CC(C)(C)NC(=S)N1c1ccc(C)cc1 | . | 7 | .
CCCNC(=O)C[C@@H]1CC[C@@H]2[C@@H](COc3ccc(NC(=O)CCC)cc3C(=O)N2C)O1 | 1 | . | 0
C[C@H]1CN([C@@H](C)CO)C(=O)c2cccc(NC(=O)Nc3ccccc3)c2O[C@@H]1CN(C)S(=O)(=O)c1ccc(Cl)cc1 | 0 | . | 0
COc1ccc(C(c2c(NC(=O)c3ccco3)sc(C)c2C)N2CCOCC2)cc1 (stereo not drawn) | -1 | -7 | 0
O=C(/C=C/c1ccc(N2CCCCC2)c([N+](=O)[O-])c1)c1ccc(O)cc1 | 0 | 5 | 43*
O=[N+]([O-])c1ccccc1CNc1ccc(F)c(Cl)c1 | . | -4 | 0
C[C@@H](NC(=O)C[C@@H]1CC[C@@H](NC(=O)C2CCC2)[C@@H](CO)O1)c1ccccc1 | 1 | . | 0
SMILES | CFTR F508del cor | Vif inh | FGF22 binding
NC(=O)c1ccsc1NC(=O)COC(=O)Cc1cccc2ccccc12 | . | -31 | .
C[C@@H]1CN([C@@H](C)CO)C(=O)c2cccc(NC(=O)c3ccc(-c4nccs4)cc3)c2O[C@H]1CN(C)C | 1 | . | 0
C[C@@H]1CCCCO[C@H](CN(C)Cc2ccc3c(c2)OCO3)[C@@H](C)CN([C@@H](C)CO)C(=O)c2cc(NC(=O)CCC(F)(F)F)ccc2O1 | 0 | . | 0
Cc1cccc(N2CCN(C(=O)c3cc4ccccc4oc3=O)CC2)c1C | 0 | 68* | 0
CC(C)NC(=O)N(C)C[C@@H]1Oc2cc(-c3ccccc3F)ccc2S(=O)(=O)N([C@@H](C)CO)C[C@@H]1C | 2 | . | 0
N=c1sccn1CC(=O)Nc1ccc(SC(F)F)cc1 | 0 | 11 | 43*

High-throughput results from PubChem.
